Assay results reported in PubChem BioAssay AID504832 (National Center for Advancing Translational Sciences (NCATS), 2011).
About 18,000 (5.8%) of roughly 310,000 compounds were called active. Not shown: some 22% with an inconclusive outcome. Calls come from the whole dose curve; as a rule, active = well fitted inhibition curve with a large enough effect; inconclusive = small, poorly fitted or top-dose-only effect, or another doubt; inactive = no such curve, though single readings can be large or run the other way. What follows is part of a selection rich in actives, with near analogues and random picks from the rest.

Assay: Primary qHTS for delayed death inhibitors of the malarial parasite plastid, 48 hour incubation
Conditions: P. falciparum luciferase growth in erythrocytes; series mostly up to 28.7 µM; activity change, negative = inhibition: at the top concentration
Text: The goal of this screen is to discover new antimalarial compounds that act by inhibiting the development of the apicoplast in the malarial parasite Plasmodium falciparum. The biochemical processes that make this organelle essential for erythrocytic stage parasites are not well understood. However, antibiotics such as azithromycin and tetracycline, which target the apicoplast translational machinery, have a potent antimalarial effect.
We have developed a cell-based assay that measures parasite growth based on the expression of an integrated copy of a firefly luciferase reporter. To detect small molecules that cause this "delayed death" phenotype, erythrocytes infected with the luciferase-expressing parasites were incubated with compounds for either one or two generations, corresponding to 48 and 96 hours, respectively. Compounds that inhibit parasite growth in the second generation, but not the first, should be enriched in antimalarials that target the apicoplast. Growth inhibition is detected by a decrease in luciferase activity.
Assay Provider: David Fidock and Eric Ekland, Columbia University
Keywords: NIH Roadmap, MLPCN, MLI, MLSMR, qHTS, NCGC, qHTS, malaria, luciferase, viability
Four microliters of culture medium (RPMI 1640 with 0.5% w/v Albumax (GIBCO), 24 mM sodium bicarbonate and 10 ug/mL gentamycin) were dispensed by a Multi-drop Combi into white solid 1536-well plates (Grenier) and 23 nL compound was added by a pin tool. Four microliters of infected erythrocytes (2% hematocrit, 0.1% parasitemia final concentration) in culture medium were dispensed and the plates incubated for 48 hours at 37 C in 5% CO2. Two microliters of luciferase detection reagent was added and luminescence was detected by a ViewLux (PerkinElmer) reader.
% is set by controls: 0 for no effect and ±100 for the full control effect; potency is the fitted concentration of half-maximal effect.

SMILES	activity change, negative = inhibition	Potency
CC(C)c1ccc(/C=C/C(=O)NCCCN2CCOCC2)cc1	5.73% (inactive)	–
CCOc1ccc(N(CC)S(=O)(=O)c2cccc3nsnc23)cc1	-1.52% (inactive)	–
COc1ccccc1CC(=O)Nc1ccc(S(=O)(=O)N2CCCC2)cc1	-21.9% (inactive)	–
CC1CCc2sc3nc(N4CCN(CCO)CC4)n4ncnc4c3c2C1 (configuration not stated)	17.3% (inactive)	–
COc1ccccc1CN1CCN(C(c2ccccc2)c2ccccc2)CC1	–	13.1 µM (active)
CCC1CCCCN1C(=S)Nc1ccc(S(=O)(=O)Nc2ncccn2)cc1 (configuration not stated)	2.45% (inactive)	–
COc1ccc(C(=O)NNc2cc(C)nc(NNC(=O)c3ccc(OC)cc3)n2)cc1	58% (inactive)	–
COc1ccc2oc(C(=O)OCC(=O)N(CC(C)C)c3c(N)n(Cc4ccccc4)c(=O)[nH]c3=O)c(C)c2c1	-15.5% (inactive)	–
CC(=O)c1cc(CN2CCC(n3nccc3NC(=O)c3ccccc3Cl)CC2)cs1	-13.4% (inactive)	–
COc1cc(OC)cc(-c2c(-c3cccs3)c3cc(-c4ccc(OC)cc4F)ccc3n2C)c1	–	13.1 µM (active)
COC(=O)c1ccc(C(=O)NC2CC(C)(C)Cc3c2cnn3-c2ccc(F)cc2)nc1 (configuration not stated)	-23.5% (inactive)	–
Cc1cc(C)c(S(=O)(=O)c2cc(F)ccc2C)c(=O)[nH]1	23.4% (inactive)	–
Oc1ccc(/C=N/Nc2ccc(C(F)(F)F)cn2)cc1O	25.2% (inactive)	–
CN(C)CCNC(=O)c1[nH]nc2c1CCc1ccccc1-2	44.2% (inactive)	–
CCCCNC(=O)C1(O)c2ccccc2NC(=O)N1c1ccc(Cl)cc1 (configuration not stated)	0.406% (inactive)	–
COc1ccc(NC(=O)c2cnc(NS(=O)(=O)c3ccccc3)nc2)cc1	25.7% (inactive)	–
Cc1ccccc1NC(=O)COc1cccc2c1CCNC2=O	-6.39% (inactive)	–
Cn1c(-c2ccc(F)cc2)cc2onc(-c3ccccc3Cl)c2c1=O	33.5% (inactive)	–
CCCCn1c(N)c(N(CCOC)C(=O)CSCC(=O)Nc2cccc(C)c2)c(=O)[nH]c1=O	-10.7% (inactive)	–
COc1ccccc1OCC(=O)OCc1cc(-c2ccco2)on1	4.39% (inactive)	–
Cn1nc(-c2ccccc2)c2cc([N+](=O)[O-])ccc21	-3.2% (inactive)	–
CCCC(C)NC(=O)C1CCN(C(=O)C2CC(=O)N(c3ccc(C)cc3)C2)CC1 (configuration not stated)	13.8% (inactive)	–
CCOC(=O)c1cc(Sc2ccccc2N)cc(C(=O)OCC)n1	–	0.147 µM (active)
Cc1nn(C)cc1CNC(=O)Nc1ccc(Cl)cc1	135% (inactive)	–
CC[C@]1([C@H]2O[C@@H]([C@@H]3O[C@](O)(CO)[C@@H](C)C[C@H]3C)C[C@H]2C)CC[C@@H]([C@]2(C)CC[C@@]3(C[C@@H](O)[C@@H](C)[C@@H]([C@H](C)[C@H](OC)[C@H](C)C(=O)O)O3)O2)O1	–	0.0169 µM (active)
COc1ccc(OC)c(C2N(c3ccccn3)C(=O)C3CCCN32)c1 (configuration not stated)	9.65% (inactive)	–

SMILES	activity change, negative = inhibition	Potency
CN(C)c1ccc(/C=N/N(Cc2ccccc2)c2ccccc2)cc1	-3.46% (inactive)	–
O=C(CCNS(=O)(=O)c1cccs1)N1CCN(c2ccc(F)cc2)CC1	2.81% (inactive)	–
O=C(c1cnc(Cl)c(Cl)c1)N1CCN(S(=O)(=O)c2ccc(F)cc2)CC1	-5.82% (inactive)	–
C[C@H](NC(=O)C1CC(=O)N(c2ccc3c(c2)OCCO3)C1)C(=O)N1CCC(C(=O)O)CC1 (some centres not stated)	-18.3% (inactive)	–
CCNC(=O)N1CCCC(C(=O)c2ccc(-c3ccccc3)cc2)C1 (configuration not stated)	-11.1% (inactive)	–
Cc1ccc(NS(=O)(=O)c2ccc(N/N=C/c3ccccc3OCC(=O)O)c([N+](=O)[O-])c2)c(C)c1	–	11.7 µM (active)
COC(=O)Cc1ccc(Oc2ncc(C(F)(F)F)cc2Cl)cc1	33.3% (inactive)	–
Cc1c(CCC(=O)N[C@@H](CC(C)C)C(=O)O)c(=O)oc2c(C)c3oc4c(c3cc12)CCCC4	–	2.33 µM (active)
COc1ccccc1CN(C)C(=O)c1cc2ccccc2o1	-7.77% (inactive)	–
COc1ccc(/C=N\NC(=O)c2sc(N)nc2C)cc1OC	12.7% (inactive)	–
CN(C)S(=O)(=O)c1ccc(N2CCCC2)c(C(=O)Nc2cccc(F)c2)c1	-17% (inactive)	–
CCCCn1c(SCC(=O)N2CCCC2=O)nc2cc(S(N)(=O)=O)ccc21	-7.78% (inactive)	–
CC(=O)Nc1ccc(CC#N)cc1	3.33% (inactive)	–
COc1ccc(C/C(C)=N/NC(=O)c2ccncc2)cc1	-0.335% (inactive)	–
O=Cc1cn(-c2ccccc2)nc1-c1ccccn1	21.5% (inactive)	–
CC(C)CNC(=O)C(=O)NCC(c1ccc2c(c1)OCO2)N1CCOCC1 (configuration not stated)	24.3% (inactive)	–
OCC[C@H]1C[C@@H](O)[C@H](O)[C@@]2(OCCc3ccccc32)O1	10% (inactive)	–
COc1ccc(-c2onc3ccc(C(C)=O)cc23)cc1	35.4% (inactive)	–
c1ccc(-n2ncc3c(N4CCCC4)ncnc32)cc1	9.64% (inactive)	–
CC1(C)Cc2c(cnn2-c2cccc(F)c2)C(NC(=O)c2cc[n+]([O-])cc2)C1 (configuration not stated)	5.83% (inactive)	–
CCCc1nc2ccccc2c(C(=O)OCc2nnc(-c3cc(OC)c(OC)c(OC)c3)o2)c1CC	–	4.65 µM (active)
COc1ccc(CCNC(=O)CCC(=O)NC2CCCCC2)cc1OC	-8.53% (inactive)	–
Cc1ccc(OC(=O)c2cncc(Br)c2)c(C)c1	-5.17% (inactive)	–
O=S(=O)(c1ccccc1)N1CCC(c2ccccc2)CC1	-4.53% (inactive)	–
COc1ccccc1N(C)S(=O)(=O)c1ccc(C(=O)NC2CCCCCC2)cc1	0% (inactive)	–
CCS(=O)(=O)C1=NSC2=NC(=O)/C(=C\c3ccc(OS(=O)(=O)c4ccccc4)cc3)C(=N)N21	-13.3% (inactive)	–

SMILES	activity change, negative = inhibition	Potency
COc1cc(/C=N/NC(=O)Cc2ccccc2)cc(OC)c1OC	6.42% (inactive)	–
CSCc1cc(N(C)C)nc(SCc2ccc(Cl)cc2Cl)n1	–	13.1 µM (active)
Cc1ccc(NC(=O)[C@H](Cc2ccccc2)NC(=O)C2CCNCC2)cc1	17.4% (inactive)	–
N#Cc1c(-c2ccccc2)nc(SCc2ccc([N+](=O)[O-])cc2)[nH]c1=O	19.2% (inactive)	–
Cc1[nH]c2ccccc2c1C(=O)CN1CC(C)CC(C)C1 (configuration not stated)	-1.93% (inactive)	–
CSCc1cc(N2CCOCC2)nc(SCc2ccc(Cl)cc2Cl)n1	–	13.1 µM (active)
Cc1cc(=O)oc2c1ccc1ccccc12	-0.434% (inactive)	–
CCCC[C@H]1COCCS(=O)(=O)N1Cc1cccc(Cl)c1	0% (inactive)	–
CC[C@]1(c2ccccc2OC)C(=O)N(C(=O)OC)N1C(=O)OC	-64% (inactive)	–
CCn1cc(C(=O)N2CC(C)CC(C)C2)c(=O)c2cc(S(=O)(=O)N3CCCC3)ccc21 (configuration not stated)	3.58% (inactive)	–
COc1ccc(CC(=O)OC(C)C(=O)Nc2ccc(S(N)(=O)=O)cc2)cc1 (configuration not stated)	6% (inactive)	–
CCOc1cc(N2CCOCC2)c(OCC)cc1NC(=O)C1=NN(c2cccc(C)c2)C(=O)CC1	10.1% (inactive)	–
CNS(=O)(=O)c1ccc(NC(=O)Nc2ccc3c(c2)OCO3)cc1	125% (inactive)	–
CC(C)C(c1nnnn1CCc1ccccc1)N1CCN(C(=O)c2ccco2)CC1 (configuration not stated)	-24% (inactive)	–
Cc1ccc(/C([O-])=C(/C(=S)NCc2ccco2)[n+]2ccccc2)cc1[N+](=O)[O-]	–	10.4 µM (active)
CCOC(=O)c1c(NC(=O)CSc2nccc(=O)[nH]2)sc(C)c1C	5.21% (inactive)	–
C/C=C/C(=O)OCc1csc(CC(=O)Nc2ccccc2C)n1	24.7% (inactive)	–
O=C1C2CCCN2C(=O)N1CCCCN1CCN(c2cccc(C(F)(F)F)c2)CC1 (configuration not stated)	-19.8% (inactive)	–
CC(Oc1ccccc1)C(=O)Nc1oc(-c2ccco2)c(-c2ccco2)c1C#N (configuration not stated)	33.3% (inactive)	–
Cn1c(C(=O)NCCN2CCc3ccccc3C2)cc2c(=O)[nH]c3ccccc3c21	–	13.1 µM (active)
O=C(Cn1c(=O)n(Cc2ccco2)c(=O)c2ccccc21)NCC1CCCO1 (configuration not stated)	0.136% (inactive)	–
O=C(Nc1cccc(F)c1)[C@@H]1CCCN1	-9.54% (inactive)	–
O=C(COC(=O)c1ccc(F)cc1)Nc1nc2ccc([N+](=O)[O-])cc2s1	-18.4% (inactive)	–
O=C(NC1CCCC1)C1CC(=O)N(c2ccc(F)cc2)C1 (configuration not stated)	46.9% (inactive)	–
Cn1cc(CNC(=O)c2ccc(OC3CCN(Cc4ccccn4)CC3)cc2)cn1	-19.4% (inactive)	–
COc1ccc(C)cc1NC(=O)c1cc(-c2ccccc2)nc2c1cnn2C(C)C	–	4.65 µM (active)

SMILES	activity change, negative = inhibition	Potency
CCn1c(SCc2ccccc2)nc2c(c1=O)SCC2	-2.57% (inactive)	–
Cc1nc2c(c(=O)n1Cc1ccco1)c1nc3ccccc3nc1n2Cc1ccccc1	–	9.28 µM (active)
COc1ccc(Br)cc1/C=N/NC(=O)c1cccc(S(=O)(=O)N2CCOCC2)c1	11.9% [at 5.75 µM] (inactive)	–
COCCn1c(SCC(=O)N2CCCCCC2)nc2c(c1=O)SCC2	-12.2% (inactive)	–
Cc1ccc2c(c1)N(CC(=O)NCCc1ccc(Cl)cc1)C(=O)c1cccnc1O2	-9.42% (inactive)	–
C/C(=N\NC(=O)c1ccccc1F)c1ccccn1	-28% (inactive)	–
CCOC(=O)c1c(C)[nH]c(C)c1S(=O)(=O)NCCCc1ccco1	-0.529% (inactive)	–
OCC[C@H]1C[C@H](O)[C@@H](O)[C@]2(CCc3ccccc3O2)O1	-14.3% (inactive)	–
CCOC(=O)c1sc(NC(=O)CSc2nnc(-c3ccco3)o2)c(C(=O)OCC)c1C	-5.48% (inactive)	–
Cc1ccc(N(C(=O)Cc2cccs2)C(C(=O)NCC2CCCO2)c2ccncc2)cc1 (configuration not stated)	-1.9% (inactive)	–
COc1cc(/C=C2\SC(=S)N(Nc3ncc(C(F)(F)F)cc3Cl)C2=O)cc(OC)c1OC	4.07% (inactive)	–
C(=N\N1CCN(c2ccccn2)CC1)/C1=C(N2CCOCC2)C(=C/c2ccccc2)/CC1	–	10.4 µM (active)
Cc1c(CCOC(=O)CC23CC4CC(CC(C)(C4)C2)C3)sc[n+]1Cc1ccc([N+](=O)[O-])cc1	–	2.62 µM (active)
COc1ccccc1C(=O)Nc1ccc(OCC(=O)N2CCCCC2)cc1	33.9% (inactive)	–
c1ccc2cc3c(NCCN4CCOCC4)ccnc3cc2c1	–	0.147 µM (active)
CC1Cc2nc(SCC(=O)Nc3ccccc3F)n(C)c(=O)c2S1 (configuration not stated)	–	7.38 µM (active)
CCc1cccc(CC)c1NC(=S)NCc1ccc2[nH]c(C)cc2c1	–	4.65 µM (active)
CN(CC(=O)Nc1ccc(F)c(F)c1F)C(=O)Cn1cnc2c1c(=O)n(C)c(=O)n2C	4.25% (inactive)	–
CC(C)(C)C1CCC(C(=O)NCC(c2cccs2)N2CCOCC2)CC1 (configuration not stated)	-4.52% (inactive)	–
Cc1ccc(C(c2nnnn2C(C)(C)C)N2CCc3ccccc3C2)cc1 (configuration not stated)	3.97% (inactive)	–
O=C(COC(=O)c1cnc(Cl)c(Cl)c1)NCc1ccco1	21.2% (inactive)	–
O=C(O)c1ccccc1-c1ccccc1C(=O)Nc1ccccc1Br	15.8% (inactive)	–
Cc1ccc2c(CN3CCN(S(=O)(=O)c4ccccc4C(F)(F)F)CC3)cc(=O)oc2c1	–	11.7 µM (active)
Cc1cccc(NS(=O)(=O)c2ccc(-c3cnc(C4CC4)o3)cc2)c1	-2.4% (inactive)	–
